Holding throughout (test): DAPPL (digital affinity profiling via proximity ligation, sequencing); 10 mM Tris-HCl pH 7.5, 50 mM NaCl, 1 mM DTT, 4% glycerol, room temperature, 30 min; GST-TFs on glutathione beads, 16-mer random dsDNA library, 0.1% formaldehyde crosslink after washing; high values mean tight binding
The target of experiment [1] is T1, FLI1 (Homo sapiens, UniProt Q01543 1-452).
T1 sequence: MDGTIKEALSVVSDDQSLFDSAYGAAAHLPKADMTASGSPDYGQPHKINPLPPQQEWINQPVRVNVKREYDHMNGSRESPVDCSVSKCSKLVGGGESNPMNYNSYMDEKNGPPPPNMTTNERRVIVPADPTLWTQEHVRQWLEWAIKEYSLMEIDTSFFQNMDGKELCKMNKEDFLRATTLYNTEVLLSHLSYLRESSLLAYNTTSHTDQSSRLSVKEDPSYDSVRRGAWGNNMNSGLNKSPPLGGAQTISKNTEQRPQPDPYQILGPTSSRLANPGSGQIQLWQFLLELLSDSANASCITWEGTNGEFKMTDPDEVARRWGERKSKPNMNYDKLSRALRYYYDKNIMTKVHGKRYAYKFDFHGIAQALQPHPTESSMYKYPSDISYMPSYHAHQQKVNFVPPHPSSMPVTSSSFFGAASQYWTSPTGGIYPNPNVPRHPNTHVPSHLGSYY
Conditions: protein: recombinant; tags: N-terminal GST; dsDNA, one strand shown. Summed up:
(§1)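 Human transcription factors were made in yeast as GST fusions, captured on glutathione beads and barcoded with DNA. With a tag-only sample included, the pool was incubated with 200 nmole of a random double-stranded 16-mer DNA library in Tris/NaCl/DTT/glycerol buffer at room temperature for 30 min, then crosslinked with 0.1% formaldehyde after washing, ligated by proximity, amplified and sequenced. For binding signal, each hexamer's read frequency for a factor is divided by its frequency for the tag-only sample.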

For experiment [2], the target named is T2, ELK1 (Homo sapiens, UniProt P19419 1-428).
T2 sequence: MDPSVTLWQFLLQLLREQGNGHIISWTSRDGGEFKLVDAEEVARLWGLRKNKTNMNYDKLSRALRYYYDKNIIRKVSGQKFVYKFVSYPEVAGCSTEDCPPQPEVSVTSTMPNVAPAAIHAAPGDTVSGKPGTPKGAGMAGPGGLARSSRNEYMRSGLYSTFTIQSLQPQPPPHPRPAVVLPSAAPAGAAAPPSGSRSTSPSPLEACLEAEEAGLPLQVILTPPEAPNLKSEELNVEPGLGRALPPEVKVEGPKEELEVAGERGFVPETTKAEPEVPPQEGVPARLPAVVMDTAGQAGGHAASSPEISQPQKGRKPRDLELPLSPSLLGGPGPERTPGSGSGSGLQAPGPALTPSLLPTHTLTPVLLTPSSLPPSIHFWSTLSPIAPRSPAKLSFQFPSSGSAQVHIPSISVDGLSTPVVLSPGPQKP
Conditions: protein: recombinant; tags: N-terminal GST; dsDNA, one strand shown. Summed up:
as §1

Experiment [3] addresses T3, GABPA (Homo sapiens, UniProt Q06546 1-454).
T3 sequence: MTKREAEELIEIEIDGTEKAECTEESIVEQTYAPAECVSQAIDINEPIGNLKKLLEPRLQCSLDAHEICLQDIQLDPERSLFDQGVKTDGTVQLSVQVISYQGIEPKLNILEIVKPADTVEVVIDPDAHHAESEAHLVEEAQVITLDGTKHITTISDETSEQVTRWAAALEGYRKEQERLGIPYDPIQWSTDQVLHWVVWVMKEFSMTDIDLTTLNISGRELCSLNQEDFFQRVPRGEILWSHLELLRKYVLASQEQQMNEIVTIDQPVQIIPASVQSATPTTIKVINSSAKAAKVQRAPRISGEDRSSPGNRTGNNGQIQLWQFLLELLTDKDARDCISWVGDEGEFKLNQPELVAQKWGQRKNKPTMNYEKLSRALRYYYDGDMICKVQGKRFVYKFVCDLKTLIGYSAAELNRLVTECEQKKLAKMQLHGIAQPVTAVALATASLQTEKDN
Conditions: protein: recombinant; tags: N-terminal GST; dsDNA, one strand shown. An outline of the steps: as §1

Experiment [4] concerns the target T4, ERG (Homo sapiens, UniProt P11308 1-479).
T4 sequence: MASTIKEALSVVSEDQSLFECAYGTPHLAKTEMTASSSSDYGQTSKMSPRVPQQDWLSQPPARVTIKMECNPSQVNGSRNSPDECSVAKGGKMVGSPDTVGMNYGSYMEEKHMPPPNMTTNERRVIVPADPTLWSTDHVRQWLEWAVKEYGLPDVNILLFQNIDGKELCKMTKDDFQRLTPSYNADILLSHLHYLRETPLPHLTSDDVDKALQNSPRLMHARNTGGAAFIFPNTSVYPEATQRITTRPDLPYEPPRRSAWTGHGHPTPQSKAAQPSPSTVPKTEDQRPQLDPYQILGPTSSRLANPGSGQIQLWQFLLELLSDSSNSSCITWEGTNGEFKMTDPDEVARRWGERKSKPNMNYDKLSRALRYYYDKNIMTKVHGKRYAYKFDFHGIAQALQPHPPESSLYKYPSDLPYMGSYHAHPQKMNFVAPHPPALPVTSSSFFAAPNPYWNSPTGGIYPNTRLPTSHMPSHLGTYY
The following applies: protein: recombinant; tags: N-terminal GST; dsDNA, one strand shown. Summed up:
as §1

The target in experiment [5] is ELF1 (Homo sapiens, UniProt P32519 1-619). Conditions: protein: recombinant; tags: N-terminal GST; dsDNA, one strand shown. An outline of the steps: as §1
ELF1, sequence (P32519 whole entry): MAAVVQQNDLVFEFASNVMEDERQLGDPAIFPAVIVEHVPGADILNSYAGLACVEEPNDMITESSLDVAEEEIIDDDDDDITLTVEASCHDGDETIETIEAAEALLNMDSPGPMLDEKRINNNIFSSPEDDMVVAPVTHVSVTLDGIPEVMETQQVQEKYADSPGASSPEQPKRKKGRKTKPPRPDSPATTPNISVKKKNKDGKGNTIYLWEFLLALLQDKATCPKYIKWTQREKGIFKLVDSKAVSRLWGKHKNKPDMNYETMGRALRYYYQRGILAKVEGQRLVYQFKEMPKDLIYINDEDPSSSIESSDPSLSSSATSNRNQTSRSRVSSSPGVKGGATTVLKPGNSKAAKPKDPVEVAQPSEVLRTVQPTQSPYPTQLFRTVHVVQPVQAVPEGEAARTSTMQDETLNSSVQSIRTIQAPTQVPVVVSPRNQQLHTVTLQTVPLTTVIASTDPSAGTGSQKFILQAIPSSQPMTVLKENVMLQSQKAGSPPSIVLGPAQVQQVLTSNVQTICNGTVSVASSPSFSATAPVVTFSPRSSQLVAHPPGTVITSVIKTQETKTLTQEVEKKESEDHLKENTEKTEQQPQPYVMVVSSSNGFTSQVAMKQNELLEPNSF
Experiment [6] has as its target T5, EHF (Homo sapiens, UniProt Q9NZC4 1-300).
T5 sequence: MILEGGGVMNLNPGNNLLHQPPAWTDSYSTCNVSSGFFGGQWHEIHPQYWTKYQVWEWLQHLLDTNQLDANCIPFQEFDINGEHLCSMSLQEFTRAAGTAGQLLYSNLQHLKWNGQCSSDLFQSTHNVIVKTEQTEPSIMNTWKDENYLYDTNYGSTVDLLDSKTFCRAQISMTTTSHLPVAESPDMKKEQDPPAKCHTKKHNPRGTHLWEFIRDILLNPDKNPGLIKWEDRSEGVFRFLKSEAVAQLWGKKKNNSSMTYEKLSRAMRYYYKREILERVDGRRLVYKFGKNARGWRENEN
Conditions: protein: recombinant; tags: N-terminal GST; dsDNA, one strand shown. Summed up: as §1

Experiment [7] has as its target SPI1 (Homo sapiens, UniProt P17947 1-270). Conditions: protein: recombinant; tags: N-terminal GST; dsDNA, one strand shown. An outline of the steps:
as §1

Experiment [8] has as its target SPIB (Homo sapiens, UniProt Q01892 1-262). Conditions: protein: recombinant; tags: N-terminal GST; dsDNA, one strand shown. Summed up: as §1
In experiment [9] the target is T6, ELK3 (Homo sapiens, UniProt P41970 1-407).
T6 sequence: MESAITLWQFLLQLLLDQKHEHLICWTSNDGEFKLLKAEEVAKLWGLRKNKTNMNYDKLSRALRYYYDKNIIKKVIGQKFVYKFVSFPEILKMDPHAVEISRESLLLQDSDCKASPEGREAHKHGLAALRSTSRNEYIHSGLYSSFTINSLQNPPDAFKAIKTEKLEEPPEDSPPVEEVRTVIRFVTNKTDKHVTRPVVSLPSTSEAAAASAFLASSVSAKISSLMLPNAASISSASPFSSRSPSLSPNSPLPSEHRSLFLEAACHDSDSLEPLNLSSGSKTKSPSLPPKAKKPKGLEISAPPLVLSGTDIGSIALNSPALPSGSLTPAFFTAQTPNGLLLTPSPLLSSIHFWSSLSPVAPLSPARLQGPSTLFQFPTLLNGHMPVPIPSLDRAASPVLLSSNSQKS
Conditions: protein: recombinant; tags: N-terminal GST; dsDNA, one strand shown. Summed up: as §1

The target of experiment [10] is T7, FEV (Homo sapiens, UniProt Q99581 1-238).
T7 sequence: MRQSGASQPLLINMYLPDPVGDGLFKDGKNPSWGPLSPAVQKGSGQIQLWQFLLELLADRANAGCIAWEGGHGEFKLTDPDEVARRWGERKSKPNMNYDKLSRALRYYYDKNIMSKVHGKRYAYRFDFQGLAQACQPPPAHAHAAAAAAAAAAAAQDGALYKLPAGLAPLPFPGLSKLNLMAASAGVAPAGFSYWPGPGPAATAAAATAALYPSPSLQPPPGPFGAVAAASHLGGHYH
The following applies: protein: recombinant; tags: N-terminal GST; dsDNA, one strand shown. Summed up:
as §1

For experiment [11], the target named is ETV5 (Homo sapiens, UniProt P41161 1-510). The following applies: protein: recombinant; tags: N-terminal GST; dsDNA, one strand shown. Summed up: as §1
ETV5, sequence (P41161 whole entry): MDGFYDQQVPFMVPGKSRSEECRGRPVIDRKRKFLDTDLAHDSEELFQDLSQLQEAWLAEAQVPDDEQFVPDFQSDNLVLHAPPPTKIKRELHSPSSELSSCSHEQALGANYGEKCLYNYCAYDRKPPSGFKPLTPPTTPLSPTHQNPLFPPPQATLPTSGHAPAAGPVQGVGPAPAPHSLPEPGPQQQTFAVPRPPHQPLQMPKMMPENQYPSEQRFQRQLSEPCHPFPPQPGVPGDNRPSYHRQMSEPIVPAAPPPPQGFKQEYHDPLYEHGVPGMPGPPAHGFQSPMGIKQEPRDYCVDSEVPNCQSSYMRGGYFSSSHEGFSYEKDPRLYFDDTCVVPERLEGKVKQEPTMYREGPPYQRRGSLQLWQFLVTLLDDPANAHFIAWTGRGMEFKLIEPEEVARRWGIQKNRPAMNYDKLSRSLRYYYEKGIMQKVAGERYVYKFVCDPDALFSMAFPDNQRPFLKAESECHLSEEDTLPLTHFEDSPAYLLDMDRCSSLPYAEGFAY
In experiment [12] the target is HSF1 (Homo sapiens, UniProt Q00613 1-529). Conditions: protein: recombinant; tags: N-terminal GST; chain copies: 3; dsDNA, one strand shown. Summed up: as §1
HSF1, sequence (Q00613 whole entry): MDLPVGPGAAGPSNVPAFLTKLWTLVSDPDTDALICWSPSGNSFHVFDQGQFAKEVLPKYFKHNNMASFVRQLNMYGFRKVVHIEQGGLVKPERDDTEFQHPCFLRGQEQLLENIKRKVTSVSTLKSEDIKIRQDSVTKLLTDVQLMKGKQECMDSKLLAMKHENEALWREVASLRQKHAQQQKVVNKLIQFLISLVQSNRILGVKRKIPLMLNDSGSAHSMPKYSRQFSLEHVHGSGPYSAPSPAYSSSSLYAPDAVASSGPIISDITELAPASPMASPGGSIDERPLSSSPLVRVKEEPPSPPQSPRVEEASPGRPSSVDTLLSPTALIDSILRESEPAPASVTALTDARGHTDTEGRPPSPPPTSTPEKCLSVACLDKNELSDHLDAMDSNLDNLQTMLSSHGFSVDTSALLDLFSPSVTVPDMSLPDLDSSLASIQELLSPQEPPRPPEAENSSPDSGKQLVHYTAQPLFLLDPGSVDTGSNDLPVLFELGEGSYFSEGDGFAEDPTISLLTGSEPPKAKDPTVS
Experiment [13] deals with T8, SPIC (Homo sapiens, UniProt Q8N5J4 1-248).
T8 sequence: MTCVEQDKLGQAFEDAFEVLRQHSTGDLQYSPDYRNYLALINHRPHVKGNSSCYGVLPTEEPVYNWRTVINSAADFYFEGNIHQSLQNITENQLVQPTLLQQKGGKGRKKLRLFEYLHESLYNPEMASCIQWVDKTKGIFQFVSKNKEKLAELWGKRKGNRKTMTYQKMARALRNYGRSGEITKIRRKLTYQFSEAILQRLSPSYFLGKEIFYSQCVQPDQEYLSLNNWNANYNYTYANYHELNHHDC
Conditions: protein: recombinant; tags: N-terminal GST; dsDNA, one strand shown. An outline of the steps: as §1

Experiment [14] concerns the target ELF4 (Homo sapiens, UniProt Q99607 1-663). The following applies: protein: recombinant; tags: N-terminal GST; dsDNA, one strand shown. An outline of the steps: as §1
The target in experiment [15] is T9, ELK4 (Homo sapiens, UniProt P28324-2 1-405).
T9 sequence: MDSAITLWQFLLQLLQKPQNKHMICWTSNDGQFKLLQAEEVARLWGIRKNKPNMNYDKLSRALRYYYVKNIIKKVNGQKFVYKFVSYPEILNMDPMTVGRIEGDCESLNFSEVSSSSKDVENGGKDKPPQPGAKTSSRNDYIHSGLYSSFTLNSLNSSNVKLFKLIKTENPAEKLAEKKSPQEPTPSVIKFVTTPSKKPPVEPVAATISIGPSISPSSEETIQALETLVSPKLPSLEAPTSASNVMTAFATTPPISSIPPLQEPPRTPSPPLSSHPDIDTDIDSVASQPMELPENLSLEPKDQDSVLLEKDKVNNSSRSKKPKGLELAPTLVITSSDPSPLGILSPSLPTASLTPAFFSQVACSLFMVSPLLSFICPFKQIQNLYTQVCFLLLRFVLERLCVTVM
The following applies: protein: recombinant; tags: N-terminal GST; dsDNA, one strand shown. Summed up: as §1

Experiment [16] deals with T10, ETV2 (Homo sapiens, UniProt O00321 1-342).
T10 sequence: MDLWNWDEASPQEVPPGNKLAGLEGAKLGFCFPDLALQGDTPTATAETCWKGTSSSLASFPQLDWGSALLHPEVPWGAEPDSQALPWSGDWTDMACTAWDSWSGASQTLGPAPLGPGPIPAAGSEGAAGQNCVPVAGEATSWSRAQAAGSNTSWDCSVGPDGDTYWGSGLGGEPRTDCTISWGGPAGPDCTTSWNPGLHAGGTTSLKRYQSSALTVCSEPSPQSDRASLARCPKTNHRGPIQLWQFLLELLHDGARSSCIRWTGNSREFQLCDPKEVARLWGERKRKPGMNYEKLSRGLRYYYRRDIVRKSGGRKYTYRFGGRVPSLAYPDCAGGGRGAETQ
Conditions: protein: recombinant; tags: N-terminal GST; dsDNA, one strand shown. An outline of the steps:
as §1

The target in experiment [17] is T11, ELF3 (Homo sapiens, UniProt P78545 1-371).
T11 sequence: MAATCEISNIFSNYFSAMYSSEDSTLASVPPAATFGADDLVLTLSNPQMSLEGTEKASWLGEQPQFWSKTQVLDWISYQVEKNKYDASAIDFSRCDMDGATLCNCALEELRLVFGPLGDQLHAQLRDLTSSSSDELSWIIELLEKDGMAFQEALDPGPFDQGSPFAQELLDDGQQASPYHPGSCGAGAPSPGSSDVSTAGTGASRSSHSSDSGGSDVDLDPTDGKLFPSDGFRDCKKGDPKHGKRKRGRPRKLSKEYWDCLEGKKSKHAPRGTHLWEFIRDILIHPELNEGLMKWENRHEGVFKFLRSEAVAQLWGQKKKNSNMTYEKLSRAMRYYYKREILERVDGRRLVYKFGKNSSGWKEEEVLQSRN
The following applies: protein: recombinant; tags: N-terminal GST; dsDNA, one strand shown. An outline of the steps:
as §1

The target in experiment [18] is ETV1 (Homo sapiens, UniProt P50549 1-477). Conditions: protein: recombinant; tags: N-terminal GST; dsDNA, one strand shown. Summed up: as §1
ETV1, sequence (P50549 whole entry): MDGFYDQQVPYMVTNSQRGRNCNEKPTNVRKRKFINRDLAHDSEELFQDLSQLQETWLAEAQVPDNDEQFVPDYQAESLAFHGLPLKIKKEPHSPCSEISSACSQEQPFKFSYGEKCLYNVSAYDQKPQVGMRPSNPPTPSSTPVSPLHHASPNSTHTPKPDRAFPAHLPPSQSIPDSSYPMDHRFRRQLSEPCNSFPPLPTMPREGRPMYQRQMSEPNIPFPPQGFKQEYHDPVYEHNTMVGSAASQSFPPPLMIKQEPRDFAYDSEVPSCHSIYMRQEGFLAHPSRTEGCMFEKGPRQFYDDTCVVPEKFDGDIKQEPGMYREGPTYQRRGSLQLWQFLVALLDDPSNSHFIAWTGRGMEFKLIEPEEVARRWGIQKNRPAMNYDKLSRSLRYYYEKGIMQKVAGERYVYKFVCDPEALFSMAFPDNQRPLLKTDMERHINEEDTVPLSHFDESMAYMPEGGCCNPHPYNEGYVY

SPIB, sequence (Q01892 whole entry): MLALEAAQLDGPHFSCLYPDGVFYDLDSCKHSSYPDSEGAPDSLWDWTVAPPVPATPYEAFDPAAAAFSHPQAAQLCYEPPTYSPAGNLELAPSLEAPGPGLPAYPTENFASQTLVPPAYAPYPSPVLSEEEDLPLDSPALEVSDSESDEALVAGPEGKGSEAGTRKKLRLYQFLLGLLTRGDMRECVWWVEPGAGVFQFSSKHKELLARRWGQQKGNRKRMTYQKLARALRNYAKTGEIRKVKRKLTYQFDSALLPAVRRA
ELF4, sequence (Q99607 whole entry): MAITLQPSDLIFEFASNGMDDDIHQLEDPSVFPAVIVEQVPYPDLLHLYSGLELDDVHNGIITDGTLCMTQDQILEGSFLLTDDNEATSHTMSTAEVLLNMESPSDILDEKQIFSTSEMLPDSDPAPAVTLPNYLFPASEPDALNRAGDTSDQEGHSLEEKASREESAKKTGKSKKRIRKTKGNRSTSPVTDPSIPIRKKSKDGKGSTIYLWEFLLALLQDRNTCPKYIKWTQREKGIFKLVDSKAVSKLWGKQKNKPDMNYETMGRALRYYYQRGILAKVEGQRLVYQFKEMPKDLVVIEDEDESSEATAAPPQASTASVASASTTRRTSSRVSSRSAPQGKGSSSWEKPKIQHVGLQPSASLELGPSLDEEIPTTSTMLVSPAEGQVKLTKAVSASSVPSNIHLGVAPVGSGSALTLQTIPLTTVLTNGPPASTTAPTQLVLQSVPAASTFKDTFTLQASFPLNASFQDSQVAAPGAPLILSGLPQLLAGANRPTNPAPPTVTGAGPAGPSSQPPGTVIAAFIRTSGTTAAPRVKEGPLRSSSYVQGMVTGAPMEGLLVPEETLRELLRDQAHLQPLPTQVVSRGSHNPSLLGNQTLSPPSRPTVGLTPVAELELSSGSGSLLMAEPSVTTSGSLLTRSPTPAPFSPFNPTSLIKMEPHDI

For GAAATG, the binding signal in experiment [1] is 1.52 fold enrichment (6-mer frequency, TF over GST control); in experiment [2], 1.61 fold enrichment (6-mer frequency, TF over GST control); in [3], 1.55 fold enrichment (6-mer frequency, TF over GST control); in experiment [4], 1.73 fold enrichment (6-mer frequency, TF over GST control); in experiment [5] it was 1.54 fold enrichment (6-mer frequency, TF over GST control); in experiment [6] it was 1.65 fold enrichment (6-mer frequency, TF over GST control). Further, the binding signal in experiment [7] is 1.67 fold enrichment (6-mer frequency, TF over GST control); in experiment [8], 1.6 fold enrichment (6-mer frequency, TF over GST control); in experiment [9] it was 1.6 fold enrichment (6-mer frequency, TF over GST control); in [10], 1.77 fold enrichment (6-mer frequency, TF over GST control); in experiment [11], 1.7 fold enrichment (6-mer frequency, TF over GST control); in [12], 1.1 fold enrichment (6-mer frequency, TF over GST control). The binding signal in experiment [13] is 1.56 fold enrichment (6-mer frequency, TF over GST control); in experiment [14] it was 1.49 fold enrichment (6-mer frequency, TF over GST control); in experiment [15] it was 1.65 fold enrichment (6-mer frequency, TF over GST control); in experiment [16], 1.55 fold enrichment (6-mer frequency, TF over GST control); in experiment [17], 1.78 fold enrichment (6-mer frequency, TF over GST control); in experiment [18] it was 1.58 fold enrichment (6-mer frequency, TF over GST control).

The values are drawn from PMC7862700, “An all-to-all approach to the identification of sequence-specific readers for epigenetic DNA modifications on cytosine”.
